# According to PubChem BioAssay (NCATS):
# Values without a mark were called inactive. Inconclusive results are not listed. Where a call stands in place of a potency, no number is given. Activity calls are given as the source filed them. Calls come from the whole dose curve; as a rule, active = well fitted curve in the direction sought with a large enough effect; inconclusive = small, poorly fitted or top-dose-only effect, or another doubt; inactive = no such curve, though single readings can be large; an effect the other way counts as inactive or inconclusive.
# Experiments:
# [1] = Cellular Toxicity (caspase-3) Mesangial (AID 660); conditions: mesangial cells, normalized: DMSO 0%, 100 µM tamoxifen 100%; at 91.7 µM (top of the series);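 note: combined caspase 3 and 7 activity read by Caspase-Glo luminescence; cells exposed to compound for 16 h before the caspase read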
# How it was run: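 Caspase 3/7 activation measured by Caspase-Glo 3/7 luminescence (20 min, room temperature) following 16 h exposure of mesangial cells (1000/well); AC50 from Hill-equation fit, normalized to DMSO and 100 uM tamoxifen.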
# [2] = Cellular Toxicity (caspase-3) SK-N-SH (AID 661)
# How it was run: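 Caspase 3/7 activation was read by luminogenic substrate cleavage after 16 hour treatment of SK-N-SH cells. Signal was scaled between DMSO and 10 uM staurosporine, and concentration-response data were fitted with the Hill equation for AC50.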
# [3] = Cellular Toxicity (caspase-3) H-4-II-E (AID 663); conditions: H-4-II-E rat hepatoma, scaled: DMSO 0%, 100 µM tamoxifen 100%; at 92.2 µM (top of the series);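 note: cells exposed to compound for 16 hr before readout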
# How it was run: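 Caspase 3/7 activation measured by luminescent aminoluciferin substrate cleavage after 16 hr compound treatment of H-4-II-E cells in complete medium. Increase normalized between DMSO (basal) and 100 uM tamoxifen (100%); Hill-equation AC50 from concentration-response.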
# [4] = Cellular Toxicity (caspase-3) Hek293 (AID 664); conditions: HEK293 caspase-3 activation, DMSO = 0%, 100 µM tamoxifen = 100%; at 92.2 µM (top of the series);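 note: cells exposed to compound for 16 h at 37 °C before readout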
# How it was run: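 Concentration-response qHTS: caspase 3/7 activation measured by luminescent aminoluciferin substrate cleavage after 16 h compound exposure of Hek 293 cells. AC50 from Hill equation, with DMSO as basal and 100 uM tamoxifen as 100%.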
# [5] = Cellular Toxicity (caspase-3) N2a (AID 665);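 note: compound exposure lasted 16 h at 37 °C before readout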
# How it was run: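 Caspase-3/7 activation measured as luminescence from Caspase-Glo reagent (1 h, room temperature) after 16 h compound exposure of mouse N2a cells. AC50 values from Hill-equation concentration-response, scaled between DMSO and 10 uM staurosporine.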
# [6] = Cellular Toxicity (caspase-3) NIH 3T3 (AID 666);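 note: caspase signal read after 16 h compound exposure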
# How it was run: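 Caspase-Glo 3/7 luminescence reported caspase activation in 1000 NIH 3T3 cells/well after 16 h compound exposure at 37 C. DMSO set basal and 100 uM tamoxifen set 100% stimulation; concentration-response modeled with the Hill equation for AC50.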
# [7] = Cellular Toxicity (caspase-3) Renal Proximal Tubule (AID 667); conditions: Potency: caspase-3 activation;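 note: cells exposed to compound for 16 hours at 37 °C before detection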
# How it was run: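 AC50 derived by standard Hill fit of concentration-response data, normalized between DMSO basal and 10 uM staurosporine as 100% stimulation. Cells: primary rat kidney proximal tubule, 16 h treatment at 37 °C.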
# [8] = target: Cytochrome P450 3A4 (Homo sapiens) (UniProt P08684); test: qHTS Assay for Inhibitors and Substrates of Cytochrome P450 3A4 (AID 884); note: nearly all actives have a fitted effect of over 50% in size; note: potency is the fitted concentration of half-maximal effect
# How it was run: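 Luminescent readout of luciferin produced by CYP3A4 (20 nM) dealkylation of Luciferin-PPXE, 25 uM (its KM). NADPH-driven reaction ran 60 min at RT after 10 min compound preincubation; data scaled to 57 uM ketoconazole as 100% inhibition.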
# [9] = Cell Viability - LYMP2-001 (AID 921); note: nearly all actives have a fitted effect of over 70% in size
# How it was run: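 Steps: seed 2500 lymphoblastoid cells/well; 5 hr, 37 C; add compound; 24 hr, 37 C; CellTiter-Glo reagent, 30 min room temperature; read luminescence. Concentration-response modeled by Hill equation for AC50.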
# [10] = MultiTox-Fluor Cytotoxicity Assay - LYMP1-001 - Dead Cells (AID 946)
# How it was run: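 LYMP1-001 lymphoblastoid cells (2500/well) treated 16 h at 37 C. Dead-cell protease cleavage of bis-AAF-R110 read at Ex/Em 485/520. Normalized to DMSO and 15 uM tetraoctylammonium bromide; AC50 from Hill fits.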
# [11] = MultiTox-Fluor Cytotoxicity Assay - LYMP1-001 - Live Cells (AID 947)
# [12] = Cell Viability - LYMP1-002 - Assay at 16 hr (AID 948)
# How it was run: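 Seed 2500 LYMP1-002 cells per well in complete medium and hold 5 hr at 37 C. Add compound across a concentration series and incubate 16 hr at 37 C. Add CellTiter-Glo, wait 30 min at room temperature, read luminescence.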
# [13] = MultiTox-Fluor Cytotoxicity Assay - LYMP1-002 - Live Cells (AID 955)
# How it was run: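 After 16 h compound exposure at 37 C, live LYMP1-002 lymphoblastoid cells (2500/well) were quantified by cleavage of cell-permeant GF-AFC substrate, read at 405/510 nm after 60 min. Concentration-response fitted with Hill equation for AC50.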
# [14] = MultiTox-Fluor Cytotoxicity Assay - LYMP1-002 - Dead Cells (AID 960); note: nearly all actives have a fitted effect of over 60% in size
# How it was run: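 Dead-cell fluorescence (Ex/Em 485/520) after 16 h compound exposure at 37 C of LYMP1-002 lymphoblastoid cells in complete medium; AC50 by Hill equation, with data scaled between DMSO and 15 uM tetraoctylammonium bromide.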
# [15] = MultiTox-Fluor Cytotoxicity Assay - LYMP1-003 - Live Cells (AID 962);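 note: cytotoxic hits lower the live-cell protease signal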
# How it was run: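 Live-cell protease activity (GF-AFC substrate, 405/510 nm, 60 min at room temperature) after 16 h, 37 C compound exposure of human lymphoblastoid LYMP1-003 cells; concentration-response fitted to the Hill equation for AC50.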
# [16] = Cell Viability - LYMP1-003 - Assay at 24 hr (AID 963)
# How it was run: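 Concentration-response qHTS: ATP loss measured by CellTiter-Glo luminescence after 24 h compound exposure at 37 C. Cells were LYMP1-003 human lymphoblastoid, 2500 per well. AC50 derived via standard Hill equation modeling.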
# [17] = Cell Viability - LYMP1-003 - Assay at 40 hr (AID 964); note: nearly all actives have a fitted effect of over 60% in size
# How it was run: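 Viability is taken as cellular ATP, read by CellTiter-Glo luminescence after 40 h of compound exposure at 37 C. Cells: human lymphoblastoid line LYMP1-003 at 2500/well; AC50 values derived by Hill-equation fitting of concentration-response data.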
# [18] = Cell Viability - LYMP2-003 (AID 965);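 note: cells exposed to compounds for 24 h before reading; nearly all actives have a fitted effect of over 50% in size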
# How it was run: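 Seed 2500 lymphoblastoid cells/well; incubate 5 hr, 37 C; add compounds; incubate 24 hr, 37 C; add CellTiter-Glo, 30 min RT; read luminescence. AC50 from Hill fit.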
# [19] = Cell Viability - LYMP2-004 (AID 966); note: nearly all actives have a fitted effect of over 65% in size
# How it was run: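 AC50 values come from Hill modelling of concentration-dependent loss of intracellular ATP, measured by CellTiter-Glo luminescence. Human LYMP2-004 lymphoblastoid cells (2500/well) were exposed to compound for 24 h at 37 C.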
# [20] = MultiTox-Fluor Cytotoxicity Assay - LYMP1-003 - Dead Cells (AID 961); note: nearly all actives have a fitted effect of over 70% in size
# How it was run: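 LYMP1-003 human lymphoblastoid cells (2500/well) exposed to compound 16 h at 37 C in complete medium; dead-cell protease read with bis-AAF-R110 fluorescence (Ex/Em 485/520) after 60 min at room temperature. Normalized to DMSO and 15 uM tetraoctylammonium bromide; AC50 from Hill fit.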
# Sequence of Cytochrome P450 3A4 (Homo sapiens) (P08684 whole entry, looked up): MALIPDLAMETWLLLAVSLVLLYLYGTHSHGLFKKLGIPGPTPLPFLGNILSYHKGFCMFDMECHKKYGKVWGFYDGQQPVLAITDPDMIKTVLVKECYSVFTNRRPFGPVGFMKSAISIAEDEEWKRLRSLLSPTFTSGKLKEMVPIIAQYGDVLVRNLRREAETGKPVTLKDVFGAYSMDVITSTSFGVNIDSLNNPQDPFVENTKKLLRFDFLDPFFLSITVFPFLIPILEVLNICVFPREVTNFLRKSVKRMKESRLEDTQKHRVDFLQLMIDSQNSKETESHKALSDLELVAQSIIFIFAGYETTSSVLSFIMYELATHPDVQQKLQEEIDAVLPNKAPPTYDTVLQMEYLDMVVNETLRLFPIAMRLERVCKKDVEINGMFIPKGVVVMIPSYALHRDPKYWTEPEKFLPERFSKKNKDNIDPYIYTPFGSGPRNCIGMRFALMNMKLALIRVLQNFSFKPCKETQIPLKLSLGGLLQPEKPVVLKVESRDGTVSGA
Structure (SMILES),caspase-3 activation [1] [%],outcome [2],caspase-3 activation [3] [%],caspase-3 activation [4] [%],outcome [5],outcome [6],Potency [7],Potency [8],Potency [9],outcome [10],outcome [11],outcome [12],outcome [13],outcome [14],Potency [15],Potency [16],Potency [17],Potency [18],Potency [19],Potency [20]
CC(C)(O)CCC(C)(C)O,-1.06,inactive,0.513,5.12,inactive,inactive,inactive,inactive,inactive,inactive,inactive,inactive,inactive,inactive,inactive,inactive,inactive,inactive,inactive,–
C=CCOC(=O)CCCCCCCC,0.626,inactive,-0.694,1.74,inactive,inactive,inactive,inactive,inactive,inactive,–,inactive,inactive,inactive,inactive,inactive,inactive,–,–,inactive
CNc1ccc([N+](=O)[O-])cc1,0.0307,inactive,0.918,-2.51,inactive,inactive,inactive,inactive,inactive,inactive,inactive,inactive,inactive,–,inactive,inactive,inactive,inactive,inactive,inactive
CCCCC(CC)CNCC(CC)CCCC (centres undefined),-1.31,inactive,-0.122,0.754,inactive,inactive,inactive,inactive,inactive,inactive,inactive,inactive,inactive,inactive,inactive,inactive,inactive,inactive,inactive,–
c1ccc2n[nH]nc2c1,0.6,inactive,-0.743,1.96,inactive,inactive,inactive,inactive,inactive,inactive,inactive,inactive,inactive,–,inactive,inactive,inactive,inactive,inactive,inactive
CC(=O)OCc1ccco1,-0.525,inactive,-0.245,-4.85,inactive,inactive,inactive,inactive,inactive,inactive,inactive,inactive,inactive,inactive,inactive,inactive,inactive,inactive,inactive,inactive
CCCCCCCCN,-0.125,inactive,0.977,0.408,inactive,inactive,inactive,inactive,inactive,inactive,inactive,inactive,inactive,inactive,inactive,inactive,inactive,inactive,inactive,–
CC=O,1.5,inactive,1.97,2.27,inactive,inactive,inactive,inactive,inactive,inactive,inactive,inactive,inactive,inactive,inactive,inactive,inactive,inactive,inactive,–
CCC(C)(C)C(=O)O,0.0755,inactive,1.75,1.52,inactive,inactive,inactive,inactive,inactive,inactive,inactive,inactive,inactive,inactive,inactive,inactive,inactive,inactive,–,–
Nc1nc(-c2ccccc2)cs1,0.48,inactive,0.301,0.507,inactive,inactive,inactive,20 µM (active),inactive,inactive,inactive,inactive,inactive,–,inactive,inactive,inactive,inactive,inactive,inactive
CC(C)C(C)C,0.762,inactive,-0.199,-1.39,inactive,inactive,inactive,inactive,inactive,inactive,inactive,inactive,inactive,inactive,inactive,inactive,inactive,inactive,inactive,inactive
Oc1c(Cl)ccc(Cl)c1Cl,0.532,inactive,0.28,4.28,inactive,inactive,inactive,inactive,inactive,inactive,inactive,inactive,inactive,inactive,inactive,inactive,inactive,inactive,inactive,–
C=C(C)C(N)=O,-0.474,inactive,-0.402,-0.593,inactive,inactive,inactive,inactive,inactive,inactive,–,inactive,inactive,inactive,inactive,inactive,inactive,inactive,inactive,inactive
Nc1c(Cl)cc(Cl)cc1Cl,0.75,inactive,2.86,-0.377,inactive,inactive,inactive,inactive,inactive,inactive,inactive,inactive,inactive,inactive,inactive,inactive,inactive,inactive,–,–
